# POLI inh: DNA polymerase iota (human) inhibition | Q9UNA4 | Potency, µM (top dose mostly 115 µM), hits mostly inhibitors | 390,000 compounds, 1% hits | Pol iota fluorescent replication assay, 10 min
#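 Pol iota at 10 nM preincubated 15 min with compounds at room temperature; reaction started with fluorescent substrate, 50 nM final. Fluorescence read kinetically at 0 and 10 min; buffer-only wells as negative control.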
# Pol kappa inh-1: DNA polymerase kappa (human) inhibition; Potency, µM (titrated, usually from 107 µM), hits mostly inhibitors; 400,000 compounds, 0.53% hits; purified Pol kappa, fluorescent DNA synthesis assay, 10 min; AID 588579
#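 10 nM Pol kappa was preincubated with compounds for 15 min at room temperature. Reaction started with 50 nM (final) substrate. Fluorescence read kinetically at 0 and 10 min.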
# PI5P4Ka inh: inhibitors of human PI5P4K alpha | P48426 | PI5P4Kalpha enzyme, ADP-Glo luminescence, 60 min; hits give low values | max response, % | 330,000 compounds, 1.2% hits | AID 652105; active = max response of -50% or lower; inconclusive = between -30% and -50%; inactive = -30% or higher; note: value at the top dose of about 77 µM
#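 Enzyme plus substrate dispensed, test compounds pinned in, then ATP (5 microM final) added. After 60 min at RT, ADP-Glo reagent 1 for 45 min and reagent 2 for 30 min preceded luminescence imaging.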
# POLB inh: blocks human DNA polymerase beta activity. P06746. Pol beta primer extension/strand displacement, fluorescence kinetic. Potency, µM (top dose mostly 114 µM), actives largely listed as inhibitors. 340,000 compounds, 1.3% hits
#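 Reaction started by 50 nM substrate onto compound-treated Pol beta (10 nM, 15 min preincubation, room temperature); plates read at 0 min and 10 min. Normalized concentration-effect data fitted by four-parameter Hill equation.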
# Pol eta inh-1: blocks human DNA polymerase eta activity; 390,000 compounds, 1.2% hits; Potency, µM (doses to about 114 µM), actives largely listed as inhibitors; recombinant Pol eta, fluorescent DNA replication assay
#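 Pol eta (10 nM) was preincubated with compounds for 15 min at room temperature, after which fluorescent replication substrate (50 nM final) was added to start the reaction. Fluorescence was read kinetically at 0 and 10 min.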
# WRN helicase inh: blocks human WRN helicase; Potency, µM (highest dose often 114 µM), most hits filed as inhibitors; WRN helicase unwinding, fluorescent forked duplex, kinetic; AID 651768; 360,000 compounds, 0.46% hits; note: nearly all actives have a fitted effect of over 55% in size
#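 Kinetic red-fluorescence monitoring (525/598 nm) tracks WRN helicase activity after 100 nM fluorophore-quencher forked duplex and 2 mM ATP are added to 20 nM enzyme pretreated 15 min at room temperature with compound.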
# GALK confirm: confirmation of human galactokinase (GALK) inhibitors; shares compounds with Pol eta inh-1; purified GALK, Kinase-Glo ATP depletion luminescence; Potency, µM (highest dose often 115 µM), usual class: inhibitors; 150 compounds, 70% hits; AID 2015
# Target sequence (P51570 whole entry, looked up): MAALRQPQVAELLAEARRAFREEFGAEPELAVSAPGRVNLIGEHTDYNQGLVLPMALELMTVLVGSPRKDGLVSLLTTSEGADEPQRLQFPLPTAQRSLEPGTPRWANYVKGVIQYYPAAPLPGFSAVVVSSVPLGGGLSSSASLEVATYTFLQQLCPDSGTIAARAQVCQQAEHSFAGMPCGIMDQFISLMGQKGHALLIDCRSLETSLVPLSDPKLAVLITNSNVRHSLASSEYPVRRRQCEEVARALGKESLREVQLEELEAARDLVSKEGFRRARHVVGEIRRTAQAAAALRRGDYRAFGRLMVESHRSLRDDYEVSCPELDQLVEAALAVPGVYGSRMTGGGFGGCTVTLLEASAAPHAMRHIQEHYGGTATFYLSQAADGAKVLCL
# Redox cycling: generates H2O2 by redox cycling, flagging GALK artifacts | 150 compounds, 40% hits | Phenol red-HRP H2O2 redox cycling, absorbance 600 nm | Potency, µM (titrated, usually from 115 µM), actives largely listed as inhibitors | shares compounds with Pol eta inh-1
# HEK293 viability: counter-screen for GALK inhibitors: HEK293 cell cytotoxicity; shares compounds with Pol eta inh-1; HEK-293 viability, ATP luminescence (CellTiter-Glo), 24/48 h; Potency, µM (titrated, usually from 46.1 µM), actives largely listed as inhibitors; 170 compounds, 10% hits; AID 2547
# Pol kappa inh-2: confirmation of human DNA polymerase kappa inhibitors. shares compounds with Pol eta inh-1. purified Pol-kappa, fluorescent strand-displacement substrate. Potency, µM, hits mostly inhibitors. 920 compounds, 76% hits
# Pol eta inh-2: Pol eta (human) inhibition, cherry-pick confirmation. 2,600 compounds, 64% hits. Potency, µM, usual class: inhibitors. Pol eta primer extension, TAMRA/BHQ fluorescence, 10 min. AID 720502. shares compounds with Pol eta inh-1
# A number is an active result; n = inactive; u = inconclusive; x = not tested or not shown; [ ] = remark or other dose. The list is not random: actives were taken first. Their share in the collection is about 2.8%. Unless noted, calls come from the whole dose curve; as a rule, active = well fitted curve in the direction sought with a large enough effect; inconclusive = small, poorly fitted or top-dose-only effect, or another doubt; inactive = no such curve, though single readings can be large; an effect the other way counts as inactive or inconclusive.
SMILES,POLI inh,Pol kappa inh-1,PI5P4Ka inh,POLB inh,Pol eta inh-1,WRN helicase inh,Pol eta inh-2,others
Nc1cccc2c(O)cccc12,n,n,n,x,n,n,x,
CN1C(=O)C(=Cc2ccccc2OCc2ccc(Cl)cc2)C(=O)N(C)C1=O,n,n,n,n,n,n,x,
O=[N+]([O-])c1ccc(N2CCCCCC2)c2nonc12,28.2µM,u,n,20µM,u,22.4µM,60.1,
Cc1ccc2c(c1Cl)NC(C(=O)O)C1CC(Sc3ccccc3[N+](=O)[O-])C(Cl)C21 (stereo not given),u,u,u,u,44.7µM,n[11.6 µM],u,
O=C1/C(=C\c2ccccc2)C[C@@]2(O)[C@H]3Cc4ccc(O)c5c4[C@@]2(CCN3CC2CC2)[C@@H]1O5,x,n[19.4 µM],x,x,x,x,x,
O=c1[nH]c(O)c(C=Nc2ccc(Cl)cc2Cl)c(=O)[nH]1,n,n,n,u,n,n,x,
CN(C)[C@@H]1C(=O)C(C(N)=O)=C(O)[C@@]2(O)C(=O)C3=C(O)c4c(O)ccc(Cl)c4[C@@](C)(O)[C@H]3C[C@@H]12,n,n,n,n,n,n,x,
O=C1NC(=S)NC(=O)C12C(c1ccccc1)NC(=S)NC2c1ccccc1 (stereo not given),20µM,n,n,n,50.1µM,n,u,
Cc1ccc(S(=O)(=O)N2CCN(Cc3ccsc3)CC2)cc1,n,n,n,n,u,n,x,
C[C@](O)(CS(=O)(=O)c1ccc(F)cc1)C(=O)Nc1ccc(C#N)c(C(F)(F)F)c1,x,n[19.4 µM],x,x,x,x,x,
O=C(Cc1ccc(S(=O)(=O)N2CCCC2)s1)N1CCN(c2ccc(F)cc2)CC1,u,u,u,31.6µM,u,n[11.6 µM],84.9,
CCn1c(C)c(C(=O)Nc2ccc(OC)cc2)c2cc(OC)ccc21,n,n,n,n,n,n,x,
Cc1ccccc1N1C(=O)/C(=C/c2ccco2)C(=O)NC1=S,x,x,x,0.316µM,x,x,x,GALK confirm=u;Redox cycling=n;HEK293 viability=n
O=C1NC(=S)NC(=O)C12C(c1ccc(F)cc1)NC(=S)NC2c1ccc(F)cc1 (stereo not given),n,n,n,n,39.8µM,n,u,
O=[N+]([O-])c1ccc(Sc2nc3ccccc3o2)c([N+](=O)[O-])c1,11.2µM,n,x,n,50.1µM,u,u,
CC1CCN(S(=O)(=O)c2ccc(NN=C(C#N)C#N)cc2)CC1,x,x,x,n,x,x,x,
O=C1CC2OCC=C3CN4CC[C@]56c7ccccc7N1[C@H]5[C@H]2C3C[C@H]46 (stereo not given in full),x,n,x,x,x,x,x,
NC(=O)CSc1nc2cc(S(=O)(=O)N3CCOCC3)ccc2o1,n,n,n,x,n,n,x,
CCN(CC)c1ccc(NC(=O)c2cccc(C)c2)cc1S(=O)(=O)Nc1ccccc1OC,n,n,u,n,n,u,x,
Cc1c(N=Cc2c(O)n(Cc3ccco3)c(=O)[nH]c2=O)c(=O)n(-c2ccccc2)n1C,u,n,n,u,17.8µM,n[11.6 µM],u,
Cc1cc(/C=C2\C(=O)NC(=O)N(c3ccccc3)C2=O)c(C)n1-c1ccc(C(=O)O)c(Cl)c1,u,u,u,22.4µM,10µM,n[11.6 µM],33.8,Pol kappa inh-2=18.9
O=c1c2ccccc2nc(-c2ccco2)n1-c1nccs1,u,n,n,n,u,n,u,
O=[N+]([O-])c1ccc(-c2[se]c3ccccc3c2I)cc1,x,n,x,x,x,x,x,
O=C(N/N=C/c1c(O)n(CCc2ccc(F)cc2)c(=O)[nH]c1=O)c1ccccc1,n,n,n,n,n,n,x,
O=C(N/N=C/c1c(O)n(Cc2ccco2)c(=O)[nH]c1=O)c1ccccc1O,28.2µM,79.4µM,-82.7,n,14.1µM,u,30.1,
SMILES,POLI inh,Pol kappa inh-1,PI5P4Ka inh,POLB inh,Pol eta inh-1,WRN helicase inh,Pol eta inh-2,others
N=C1/C(=C\c2ccc(OC(=O)c3ccccc3Cl)cc2)C(=O)N=C2SC(N3CCOCC3)=NN12,n,u,-67.1,39.8µM,22.4µM,u,37.9,
COCCCn1c(N)c(C(=O)NCc2ccco2)c2nc3ccccc3nc21,n,n,n,n,n,n,x,GALK confirm=u;Redox cycling=n;HEK293 viability=u
CN1C(=O)NC(=O)/C(=C/c2ccc([N+](=O)[O-])s2)C1=O,u,u,-56.0,u,22.4µM,u,75.7,
Cc1cc(/C=C2\C(=O)NC(=O)N(c3ccc(F)cc3)C2=O)c(C)n1-c1cccc(C(=O)O)c1,22.4µM,u,-50.3,28.2µM,22.4µM,n[11.6 µM],u,Pol kappa inh-2=37.7
CC(=O)Nc1ccc(Cc2nc3ccccc3[nH]2)cc1,n,n,n,n,n,n,x,
O=C1NC(=O)C(=Cc2ccc(SC3CCCCC3)o2)C(=O)N1,10µM,n,-74.8,20µM,20µM,u,47.8,
Cc1ccc2c(c1)Cc1c(C(=O)NN3CCCCC3)nn(-c3ccc(Cl)cc3Cl)c1-2,x,n,x,x,x,x,x,
Cc1c(C(=O)Nc2ccccc2Cl)oc2ccc(S(=O)(=O)N3CCCCC3)cc12,u,n,x,n,n,x,x,
CCCCC/C=C\C=C\[C@H](CCCCCCCC(=O)O)OO,x,n[19.4 µM],x,x,x,x,x,
CCS(=O)(=O)C1=NN2C(=N)/C(=C\c3ccc(OC(=O)c4ccco4)cc3)C(=O)N=C2S1,n,n,n,n,u,n,x,
Cc1cccc(N2C(=O)NC(=O)/C(=C\c3cc(C)n(-c4sc5c(c4C#N)CCCC5)c3C)C2=O)c1C,20µM,n,n,u,20µM,u,30.1,
COCCNC(=O)N1[C@H]2CC[C@@H]1C(C(=O)OC)=C(c1ccc(OC)c(OC)c1)C2,n,n,n,x,n,n,x,
O=C(OC1Cc2c(O)cc(O)cc2OC1c1cc(O)c(O)c(O)c1)c1cc(O)c(O)c(O)c1 (stereo not given),x,0.562µM,x,x,x,x,x,GALK confirm=9.43µM;Redox cycling=n;HEK293 viability=n
CC1=C(O)C(=O)[C@@H]2O[C@@H]2C1=O,x,n[19.4 µM],x,x,x,x,x,
